Results reported in PubChem BioAssay.

Assay: S. cerevisiae RM11-1a growth modifiers, primary screen, strain RM11-1a, OD600, basal, 24 h (AID 1177);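 also: cultures grown under basal conditions with no added stressor; test concentration not given here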
Conditions: OD600, 24 h, higher = more signal, called active from +8 up or from −8 down

z-score, inactive:
COC(=O)[C@]1(Cc2ccccc2CN=[N+]=[N-])N=C(c2ccc(OCCCO)cc2)O[C@@H]1c1ccccc1N=[N+]=[N-] 1.77, O=C1O[C@H](c2ccccc2)[C@H](c2ccccc2)N2[C@H]1[C@@H](C(=O)O)[C@]1(C(=O)Nc3ccc(C#CC4(O)CCCCCC4)cc31)[C@H]2c1ccccc1OCCO 3.22, COCCOC(=O)N1C(=O)[C@@]2(c3ccccc31)[C@H](C(=O)Nc1nc3ccccc3s1)[C@H]1C(=O)O[C@H](c3ccccc3)[C@H](c3ccccc3)N1[C@@H]2c1ccccc1OCCO 2.25, [N-]=[N+]=Nc1ccccc1C[C@]1(C(N)=O)COC(c2ccc(OCCCO)cc2)=N1 -0.762, CCOC(=O)C1=CCC(c2cccn2C(=O)OC(C)(C)C)N(S(=O)(=O)c2ccc(C)cc2)C1 (stereo not given) 0.824, O=C1C2C=CC(C(O)C(c3ccccc3)c3ccccc3)N(Nc3ccccc3F)C2C(=O)N1c1ccccc1 (stereo not given) 1.52, COc1cc(Cc2cc3c(c(-c4ccccc4)n2)[Si](C(C)C)(C(C)C)OC3)cc(OC)c1OC -0.776, CC1(C)OB(/C=C\CC(OC(=O)c2ccncc2)c2ccccc2)OC1(C)C (stereo not given) -0.786, COC(=O)[C@@]1(Cc2ccc(F)cc2)[C@H]2c3cc(C(=O)N(C)C)n(Cc4ccc(C(F)(F)F)nc4)c3C[C@H]2CN1C(=O)c1ccccc1 0.337, Cc1ccc(S[C@]2(C(=O)NC(C)C)CC(=O)N(Cc3ccccc3)[C@@H]2c2ccc(CO)cc2)cc1 -0.949
